From PubChem BioAssay (NCI)
Compounds without any hit were thinned out: in the full panel of roughly 83,000, 20% have a hit.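 In brief: 96-well plates, 48 h treatment, single concentration, percent growth endpoint.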 Values without a mark were called inactive. The source made the active and inactive calls. Rule for the calls: active = growth percent below 10; inactive = the rest.

These compounds were tested on SF-268 CNS (assay: NCI-60 one-dose screen, 48 h (100 = growth as untreated, 0 = no growth, -100 = all killed)). Conditions: 10 µM unless noted.
CC(=O)N1N=C(c2ccc(Cl)cc2)CC1c1c(C)nn(-c2ccccc2)c1N(C)Cc1ccccc1 (centres undefined) was tested, and the growth was 77.8%.
For CC1(C)CC2(C)CC(=O)C1C(C(=O)O)C2C(=O)O (centres undefined), the growth was 105%.
For COc1ccc(-c2cnc(SCC(=O)Nc3ccc(-c4nc5ccccc5s4)cc3)n2-c2ccc(OC)cc2)cc1, the growth was 100%.
Work on COc1ccc2c(c1)[n+](=O)c(C(=O)/C=C/c1cc(OC)c(OC)c(OC)c1)c(C)n2[O-] yielded a growth of 56.3%.
Work on Nc1c(C(=O)Nc2cccc(Cl)c2)sc2nc3c(cc12)C(O)CCC3 (centres undefined) yielded a growth of 50.2%.
For COc1cccc(-c2nc(-c3ccc(N)cc3)co2)c1, the growth was 128%.
O=C(Nc1ccccc1S)c1ccccc1 showed a growth of 103%.
For COc1ccc2c(c1)c(CC(=O)[Se]C)c(C)n2C(=O)c1ccc(Cl)cc1, the growth was -26.5% (active).
Nc1nc(SCc2cccnc2)c2ncn(C3OC(CO)C(O)C3O)c2n1 (centres undefined) was tested, and the growth was 90.6%.
With O=C1c2cc3c(cc2-c2c1c1ccc(Cl)cc1c(=O)n2CCCNCCO)OCO3 the growth was -76.7% (active).
With N#Cc1c(NC(=O)c2ccco2)[n+]([O-])c2cc(Cl)c(Cl)cc2[n+]1[O-] the growth was 114%.
With Cc1[nH]ccc2cc3nc4ccccc4c3cc12 the growth was 40%.
C=C1CC[C@@H]2[C@](C)(COC(C)=O)[C@H](OC(C)=O)CC[C@@]2(C)[C@@H]1CC(NCc1ccccc1)C1=CCOC1=O (some centres undefined) showed a growth of 62.1%.
COC(=O)c1cc2oc(/C=N\NC(=O)c3cc4oc(C)c(C)c4[nH]3)cc2[nH]1 was tested, and the growth was 106%.
